# Measured values reported in PubChem BioAssay (Tox21).
# Several values for one entry are separate records, joined by “and”; a condition that tells them apart may be missing. Equal values may be shown once. Inconclusive results are not listed. Where a call stands in place of a potency, no number is given. Where a structure was tested more than once in an assay, its records may differ in their call. Activity calls are given as the source filed them. Unless noted, calls follow the shape of the full dose curve.
# What was measured:
# [1] = Nuclear factor erythroid 2-related factor 2/antioxidant responsive element (Nrf2/ARE) small molecule agonists: qHTS cell viability counter screen in human keratinocytes (AID 1919968; active = well fitted cell-killing curve with a large enough effect in the repeat runs; also: nearly all actives have a fitted effect of over 55% in size)
# Outline: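 KeratinoSens cells (HaCaT keratinocytes stably carrying an ARE-luciferase reporter) were seeded at 1,500 cells/well and rested 5 h at 37 C/5% CO2. They were then exposed to compounds in DMSO for 23 h. Viability was read by CellTiter-Fluor fluorescence after 1 h.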
# [2] = Nuclear factor erythroid 2-related factor 2/antioxidant responsive element (Nrf2/ARE) small molecule agonists: luciferase reporter gene qHTS assay in human keratinocytes (AID 1919969); also: nearly all actives have a fitted effect of over 35% in size; also: potency is read from the fitted curve at half-maximal effect
# [3] = G protein-coupled receptor (GPCR) small molecule agonists, calcium flux assay: HEK293 wild type cell line counter screen (AID 1920065)
# Outline: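 Cells were plated and cultured 18 h at 37 C/5% CO2, then loaded with calcium dye for 1 h at 37 C. Compounds in DMSO were pin-transferred in agonist mode, and fluorescence (Ex/Em 480/540) was read kinetically for 3 min at 1 s intervals.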
# [4] = p53 small molecule agonists, cell-based qHTS assay with human liver microsomes (AID 1963577)
# Outline: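 Fluorescence of the beta-lactamase reporter in p53RE-bla cells, detected with LiveBLAzer substrate (2 h, room temperature, dark), served as the read-out after 16 h compound exposure at 37 C with human liver microsomes and NADPH, each 0.5 mg/mL final.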
# [5] = p53 small molecule agonists, cell-based qHTS assay with rat liver microsomes (AID 1963578)
# Outline: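 Cells carrying a p53 response element–beta-lactamase reporter were plated and rested 5 h, then dosed with compound in DMSO plus rat liver microsomes and NADPH, each at 0.5 mg/mL final. After 16 h at 37 C, LiveBLAzer substrate was added for 2 h.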
# [6] = p53 small molecule agonists, cell-based qHTS assay with rat liver microsomes: qHTS cell viability counter screen (AID 1963580); also: nearly all actives have a fitted effect of over 45% in size
# Outline: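 p53RE-bla HCT-116 cells (4,000/well) rested 5 h at 37 C, then given Tox21 compounds in DMSO with rat liver microsomes (0.5 mg/mL final) plus NADPH (0.5 mg/mL final) for 16 h at 37 C. Viability read by CellTiter-Glo luminescence after 30 min at room temperature.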
# [7] = p53 small molecule agonists, cell-based qHTS assay: qHTS cell viability counter screen (AID 1963581); also: nearly all actives have a fitted effect of over 45% in size
# Outline: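 p53RE-bla HCT-116 cells were exposed to compounds for 16 h at 37 C; after the beta-lactamase FRET read in the same wells, CellTiter-Glo was added and luminescence (intracellular ATP) read after 30 min at room temperature.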
# [8] = p53 small molecule agonists, cell-based qHTS assay (AID 1963582; active = well fitted activation curve with a large enough effect in the signal ratio in the repeat runs, not every such curve was filed as active; the % refers to the signal ratio)
# Outline: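 p53RE-bla beta-lactamase reporter cells rested 5 h at 37 C/5% CO2, then received compounds in DMSO by pin transfer and were incubated 16 h at 37 C. LiveBLAzer B/G FRET substrate was loaded for 2 h at room temperature before fluorescence reading.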
# [9] = molecular target: 5-hydroxytryptamine receptor 2A (Homo sapiens) (UniProt P28223); experiment: 5-hydroxytryptamine receptor 2A (HTR2A) small molecule antagonists, cell-based qHTS assay (AID 1963586); also: nearly all actives have a fitted effect of over 45% in size
# Sequence of 5-hydroxytryptamine receptor 2A (Homo sapiens) (P28223 whole entry, looked up): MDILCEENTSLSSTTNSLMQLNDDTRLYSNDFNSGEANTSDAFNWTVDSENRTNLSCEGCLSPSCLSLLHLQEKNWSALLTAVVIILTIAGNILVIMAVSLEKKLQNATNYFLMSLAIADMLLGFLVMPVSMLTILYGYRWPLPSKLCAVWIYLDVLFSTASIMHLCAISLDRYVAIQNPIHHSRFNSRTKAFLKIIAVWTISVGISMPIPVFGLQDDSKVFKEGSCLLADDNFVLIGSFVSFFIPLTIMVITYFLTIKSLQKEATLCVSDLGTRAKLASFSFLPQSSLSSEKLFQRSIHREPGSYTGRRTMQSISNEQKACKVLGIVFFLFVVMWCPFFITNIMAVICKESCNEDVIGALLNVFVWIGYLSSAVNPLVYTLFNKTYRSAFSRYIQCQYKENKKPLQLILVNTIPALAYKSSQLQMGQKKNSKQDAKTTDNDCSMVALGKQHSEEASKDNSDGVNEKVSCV
# Outline: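 Antagonist-mode intracellular calcium assay: DOI (4 nM) added after 5 min compound pre-incubation at room temperature to dye-loaded HTR2A-CHO cells. Fluorescence followed for 3 min, sampled every second.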
# [10] = molecular target: 5-hydroxytryptamine receptor 2A (Homo sapiens) (UniProt P28223); experiment: 5-hydroxytryptamine receptor 2A (HTR2A) small molecule agonists, cell-based qHTS assay (AID 1963587); also: nearly all actives have a fitted effect of over 30% in size
# Outline: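 HTR2A-CHO cells, plated 18 h at 37 C/5% CO2, dye-loaded 1 h at 37 C; compounds in DMSO added by pin tool (agonist mode). Intracellular calcium flux read as kinetic fluorescence on FDSS over 2 min at 1 s intervals.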
# [11] = molecular target: Muscarinic acetylcholine receptor M1 (Homo sapiens) (UniProt P11229); experiment: Cholinergic receptor muscarinic 1 (CHRM1) small molecule antagonists, cell-based qHTS assay (AID 1963588); also: nearly all actives have a fitted effect of over 40% in size
# Sequence of Muscarinic acetylcholine receptor M1 (Homo sapiens) (P11229 whole entry, looked up): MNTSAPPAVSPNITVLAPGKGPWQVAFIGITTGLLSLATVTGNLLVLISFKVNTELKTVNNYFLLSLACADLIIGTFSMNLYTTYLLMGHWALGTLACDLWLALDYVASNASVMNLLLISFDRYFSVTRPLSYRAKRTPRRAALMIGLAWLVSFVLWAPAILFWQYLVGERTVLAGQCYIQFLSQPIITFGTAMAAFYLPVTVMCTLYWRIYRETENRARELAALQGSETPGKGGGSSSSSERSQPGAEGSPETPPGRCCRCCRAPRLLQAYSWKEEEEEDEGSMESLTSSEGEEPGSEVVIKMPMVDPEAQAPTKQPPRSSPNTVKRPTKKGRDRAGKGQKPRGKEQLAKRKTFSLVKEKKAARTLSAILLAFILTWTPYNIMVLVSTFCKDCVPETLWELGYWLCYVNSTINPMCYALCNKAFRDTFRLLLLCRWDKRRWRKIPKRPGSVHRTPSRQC
# Outline: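 CHRM1-CHO calcium-flux assay, antagonist mode. Cells were seeded 18 h, dye-loaded 1 h at 37 C and given compound for 5 min at RT, then acetylcholine was added at 50nM. FDSS fluorescence was read 3 min; 15 concentrations, three runs.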
# [12] = molecular target: Muscarinic acetylcholine receptor M1 (Homo sapiens) (UniProt P11229); experiment: Cholinergic receptor muscarinic 1 (CHRM1) small molecule agonists, cell-based qHTS assay (AID 1963589); also: nearly all actives have a fitted effect of over 35% in size
# Outline: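 CHO cells stably expressing human CHRM1, seeded 18 h at 37 C/5% CO2, dye-loaded 1 h at 37 C, then given compound in agonist mode; intracellular calcium fluorescence read kinetically at 1 s intervals. Fifteen concentrations, three independent runs.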
# [13] = cAMP Responsive Elements (CRE) small molecule agonists, cell-based qHTS assay (AID 1963590)
# Outline: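 CRE-bla HEK 293T cells in DMEM with 10% dialyzed FBS, NEAA, pyruvate and 25 mM HEPES were plated 18 h at 37 C/5% CO2, then exposed to compounds in DMSO for 3 h before LiveBLAzer B/G FRET substrate addition.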
# [14] = cAMP Responsive Elements (CRE) small molecule antagonists, cell-based qHTS assay (AID 1963591; active = well fitted inhibition curve with a large enough effect in the signal ratio in the repeat runs, not every such curve was filed as active; the % refers to the signal ratio)
# Outline: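 CRE-bla HEK293T cells were plated 18 h at 37 °C/5% CO2, pinned with compound in DMSO, then stimulated with NKH477 at 0.25 uM final for 3 h. LiveBLAzer B/G FRET substrate was added and plates incubated 2 h at room temperature.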
# [15] = molecular target: Beta-2 adrenergic receptor (Homo sapiens) (UniProt P07550); experiment: Adrenergic beta2 receptor (ADRB2) small molecule antagonists, cell-based qHTS assay (AID 1963592); also: series mostly up to about 92 µM; nearly all actives have a fitted effect of over 50% in size
# Sequence of Beta-2 adrenergic receptor (Homo sapiens) (P07550 whole entry, looked up): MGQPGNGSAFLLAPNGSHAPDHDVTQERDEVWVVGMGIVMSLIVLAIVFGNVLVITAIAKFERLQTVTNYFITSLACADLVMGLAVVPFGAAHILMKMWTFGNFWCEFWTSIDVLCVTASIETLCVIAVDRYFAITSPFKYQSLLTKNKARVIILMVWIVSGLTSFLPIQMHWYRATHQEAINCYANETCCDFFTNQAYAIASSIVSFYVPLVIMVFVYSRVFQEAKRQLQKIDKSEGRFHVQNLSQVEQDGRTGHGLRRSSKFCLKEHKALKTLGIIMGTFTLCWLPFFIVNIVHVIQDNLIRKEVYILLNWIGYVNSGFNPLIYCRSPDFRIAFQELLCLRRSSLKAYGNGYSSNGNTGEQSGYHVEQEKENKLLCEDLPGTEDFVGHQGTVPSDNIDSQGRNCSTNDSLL
# Outline: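 Cells (CHO, stable ADRB2 overexpression) incubated 18-20hr at 37C; compounds added from DMSO; agonist mix (1nM isoproterenol, 100uM IBMX, 25uM Ro-20-1724) added; 0.5hr RT; d2-cAMP and anti-cAMP-cryptate added; 1hr RT; 665/615 nm read.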
# [16] = molecular target: D(2) dopamine receptor (Homo sapiens) (UniProt P14416); experiment: Dopamine D2 receptor (DRD2) small molecule agonists, cell-based qHTS assay (AID 1963594); also: nearly all actives have a fitted effect of over 35% in size
# Sequence of D(2) dopamine receptor (Homo sapiens) (P14416 whole entry, looked up): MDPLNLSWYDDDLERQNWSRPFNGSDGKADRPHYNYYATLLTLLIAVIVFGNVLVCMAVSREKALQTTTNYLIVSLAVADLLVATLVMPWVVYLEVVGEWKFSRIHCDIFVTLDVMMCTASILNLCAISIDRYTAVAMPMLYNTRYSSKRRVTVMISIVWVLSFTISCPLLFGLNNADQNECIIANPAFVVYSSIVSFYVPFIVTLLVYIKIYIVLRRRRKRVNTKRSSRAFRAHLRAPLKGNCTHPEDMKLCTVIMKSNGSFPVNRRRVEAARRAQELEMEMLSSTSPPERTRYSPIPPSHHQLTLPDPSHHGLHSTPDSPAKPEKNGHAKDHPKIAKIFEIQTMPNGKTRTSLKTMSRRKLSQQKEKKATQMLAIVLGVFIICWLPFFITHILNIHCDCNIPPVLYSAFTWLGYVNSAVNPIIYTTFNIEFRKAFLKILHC
# Outline: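 HEK293 cells stably expressing DRD2 were cultured 24 h at 37 C, then given Ro20-1724 (0.1 mM final) and compounds for 10 min at room temperature. NKH477 (200nM) was then added for 30 min. cAMP was read by HTRF.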
# [17] = molecular target: D(2) dopamine receptor (Homo sapiens) (UniProt P14416); experiment: Dopamine D2 receptor (DRD2) small molecule antagonists, cell-based qHTS assay (AID 1963595; active = well fitted inhibition curve with a large enough effect in the signal ratio in the repeat runs, with a control signal flat; the % refers to the signal ratio)
# Outline: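 Antagonism was scored as restored cAMP in HEK293-DRD2 cells. These cells were stimulated with 200 nM NKH477 and 12 nM quinpirole for 30 min at room temperature, in the presence of 0.1 mM Ro20-1724.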
# [18] = p53 small molecule agonists, cell-based qHTS assay with human liver microsomes: qHTS cell viability counter screen (AID 1963579); also: nearly all actives have a fitted effect of over 45% in size
# Outline: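 Cytotoxicity counter screen: p53RE-bla, 4,000 cells/well; 5 h settle, 37 C/5% CO2; cpd + HLM 0.5 mg/mL + NADPH 0.5 mg/mL (final); 16 h, 37 C; CellTiter-Glo, 30 min RT, luminescence.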
# [19] = molecular target: Beta-2 adrenergic receptor (Homo sapiens) (UniProt P07550); experiment: Adrenergic beta2 receptor (ADRB2) small molecule agonists, cell-based qHTS assay (AID 1963593);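 also: CHO cells stably overexpressing human ADRB2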
# Outline: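 CHO cells stably over-expressing ADRB2 were plated overnight at 37C, then dosed with compounds plus a stimulation mix containing 100uM IBMX and 25uM Ro-20-1724 for 0.5hr at room temperature. cAMP was measured by HTRF competition, 1hr.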
Compound,Potency [1],Potency [2],Potency [3],Potency [4],Potency [5],Potency [6],Potency [7],Potency [8],Potency [9],Potency [10],Potency [11],Potency [12],Potency [13],Potency [14],Potency [15],Potency [16],Potency [17],Potency [18],Potency [19]
CC(C)(O)C(=O)c1ccc(OCCO)cc1,inactive,inactive,inactive,inactive,inactive,inactive,inactive,inactive,inactive,inactive,inactive,inactive,inactive,inactive,inactive,inactive,inactive,–,–
CCCC1O[C@@H]2C[C@H]3[C@@H]4CCC5=CC(=O)C=C[C@]5(C)[C@H]4[C@@H](O)C[C@]3(C)[C@]2(C(=O)CO)O1 (stereo partly specified),inactive,inactive,inactive,inactive,inactive,inactive,inactive,–,–,–,–,–,–,–,inactive,inactive,inactive,inactive,inactive
CC(=O)O[C@@H]1C[C@@H]2CC[C@@]1(C)C2(C)C,inactive,inactive,inactive,inactive,inactive,–,inactive,inactive,inactive,inactive,inactive,inactive,inactive,inactive,inactive,inactive,inactive,inactive,inactive
C(=C\c1ccccc1)/c1ccccc1,inactive,inactive,inactive,inactive,inactive,–,inactive,inactive,inactive,inactive,inactive,inactive,inactive,–,inactive,inactive,inactive,–,inactive
C=CC(=O)CC,inactive,inactive,inactive,inactive,–,–,inactive,inactive,inactive,inactive,inactive,inactive,–,inactive,inactive,inactive,inactive,inactive,inactive
CS(=O)(=O)c1ccc(Cl)cc1,inactive,inactive,inactive,–,–,inactive,inactive,–,inactive,inactive,inactive,inactive,inactive,inactive,inactive,inactive,inactive,inactive,inactive
CCCCCCCO,inactive,inactive and 61.1 µM (active),inactive,–,–,inactive,inactive,–,inactive,inactive,inactive,–,inactive,–,inactive,inactive,inactive,inactive,inactive
CN(C)c1cc(NC(=O)CNC(C)(C)C)c(O)c2c1C[C@H]1C[C@H]3[C@H](N(C)C)C(=O)C(C(N)=O)=C(O)[C@@]3(O)C(=O)C1=C2O,inactive,inactive,inactive,inactive,–,inactive,–,inactive,inactive,inactive,inactive,–,inactive,inactive,inactive,inactive,inactive,inactive,–
CC(C)=CCCC(C)O (stereo unspecified),inactive,inactive,inactive,inactive,–,inactive,inactive,inactive,inactive,inactive,inactive,inactive,inactive,inactive,inactive,inactive,inactive,–,inactive
CCC(C)(C)C1CCCCC1OC(C)=O (stereo unspecified),inactive,inactive,inactive,inactive,inactive,inactive,inactive,–,inactive,inactive,inactive,inactive,inactive,inactive,inactive,inactive,inactive,inactive,–
OCc1c2ccccc2cc2ccccc12,inactive,inactive,inactive,inactive,inactive,inactive,inactive,inactive,inactive,–,inactive,inactive,inactive,inactive,–,inactive,inactive,inactive,inactive
CCOCCOCC,inactive,inactive,inactive,inactive,inactive,inactive,–,inactive,inactive,inactive,inactive,inactive,inactive,inactive,inactive,inactive,inactive,inactive,inactive
C/C=C/CO,inactive,inactive,inactive,inactive,inactive,inactive,inactive,inactive,inactive,inactive,–,inactive,inactive,inactive,inactive,inactive,inactive,inactive,–
CC(O)C(CO)C(C)O (stereo unspecified),inactive,inactive,inactive,inactive,inactive,–,inactive,–,inactive,inactive,inactive,inactive,inactive,inactive,–,inactive,inactive,inactive,inactive
CCN(CC#N)c1cccc(C)c1,inactive,inactive,inactive,inactive,inactive,inactive,inactive,inactive,inactive,inactive,–,inactive,inactive,inactive,inactive,inactive,inactive,inactive,inactive
CC1(C)C(O)C(C)(C)C1O (stereo unspecified),inactive,inactive,inactive,inactive,inactive,inactive,inactive,–,inactive,inactive,inactive,inactive,inactive,inactive,inactive,inactive,–,inactive,inactive
